The source of these data is PubChem BioAssay.

The target in the first test is NADPH oxidase 5 (Homo sapiens) (UniProt Q96PH1). Briefly: compounds shifting NOX5 Amplex Red fluorescence – cell-based, HEK293-NOX5, NOX inhibitor project, primary screen (AID 1161). The conditions noted are these: HEK293-NOX5, ionomycin, 45 min, higher = more signal.
Chain of NADPH oxidase 5 (Homo sapiens) (Q96PH1 whole entry, looked up): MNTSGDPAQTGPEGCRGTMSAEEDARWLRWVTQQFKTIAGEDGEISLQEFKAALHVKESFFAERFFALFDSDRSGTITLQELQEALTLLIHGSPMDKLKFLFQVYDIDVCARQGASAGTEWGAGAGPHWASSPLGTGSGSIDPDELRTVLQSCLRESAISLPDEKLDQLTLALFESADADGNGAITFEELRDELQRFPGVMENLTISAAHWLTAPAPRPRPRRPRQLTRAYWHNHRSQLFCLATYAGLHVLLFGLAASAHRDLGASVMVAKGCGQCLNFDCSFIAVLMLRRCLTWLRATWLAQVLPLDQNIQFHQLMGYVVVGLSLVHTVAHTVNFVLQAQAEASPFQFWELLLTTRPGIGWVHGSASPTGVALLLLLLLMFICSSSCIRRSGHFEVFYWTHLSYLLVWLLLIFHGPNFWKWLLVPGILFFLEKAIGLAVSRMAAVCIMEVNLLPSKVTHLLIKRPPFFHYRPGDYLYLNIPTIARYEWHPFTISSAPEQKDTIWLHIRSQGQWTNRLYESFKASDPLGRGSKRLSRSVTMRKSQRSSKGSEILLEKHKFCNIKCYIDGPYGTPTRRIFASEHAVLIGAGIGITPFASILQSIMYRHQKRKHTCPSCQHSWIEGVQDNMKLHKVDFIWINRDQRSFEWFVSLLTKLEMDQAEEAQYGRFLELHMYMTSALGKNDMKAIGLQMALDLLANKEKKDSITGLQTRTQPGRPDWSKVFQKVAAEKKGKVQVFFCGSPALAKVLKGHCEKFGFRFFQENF
Take `COCCCNC(=O)[C@@]1(Sc2ccc(C)cc2)CC(=O)N(C2Cc3ccccc3C2)[C@@H]1c1ccc(CO)cc1`: the z-score was -1.76.

`CS(=O)(=O)CCOC(=O)C1=CC(c2ccc(CO)cc2)=CC(C2CC2)N(Cc2sc3ccccc3c2Cl)C=C1C(=O)OCCS(C)(=O)=O` (stereo not drawn): the z-score is -0.935.

For `C=CCOC(=O)[C@@H]1[C@H]2C(=O)O[C@H](c3ccccc3)[C@H](c3ccccc3)N2[C@H](c2ccc(OCCOC(=O)[C@@H]3C[C@@H]4C(=O)N[C@@H](CCCC[N+](C)(C)C)C(=O)N4[C@@H]3c3ccc(O)cc3)cc2)[C@@]12C(=O)Nc1ccc(I)cc12`, the z-score was 0.718.

As for `OCCCC1=CC(c2ccc(CN3CCCC3)cc2)N(Cc2cc3c(cc2Br)OCO3)CC1` (stereo not drawn), the z-score is -1.2.

Regarding `CC(c1ccccc1)C(O)C1C=CC2C(=O)N(C)C(=O)C2N1Nc1ccccc1` (stereo not drawn), the z-score was -3.26.

For the compound `CC(C)N1C(=O)C[C@@](C(=O)O)(c2ccc([N+](=O)[O-])cc2)[C@H]1c1ccc(CO)cc1`, the z-score came to 1.02.

For `CCCC#C[Si](O[C@H](CC)c1cn([C@H](C)c2ccccc2)nn1)(C(C)C)C(C)C`, the z-score amounted to 0.7.

Tested on in a further test: not listed separately
Briefly: compound effects on lung adenocarcinoma cell viability – A549, calcein-AM fluorescence, 48 h, basal, profiling panel (AID 1162). Also: test concentration not given here. The following applies: higher = more signal.
Turning to `CC1CC/C=C\[C@H]2OC34C=CCN(C(C)C)C(=O)[C@H]3N(CCO)C(=O)[C@@H]4C2C(=O)O1` (stereo partly drawn), the z-score is 0.649.

In the case of `C=C(/C(=C/C[C@H](OC(=O)c1ccncc1)c1ccc(CO)o1)c1cnc2ccccc2c1)C(C)C`, the z-score is 1.07.

With `Cc1ccc(F)cc1S(=O)(=O)N[C@@H]1CCN(Cc2ccc(Br)cc2)C1`, the z-score was -0.0023.

As to `CN1C2C=C(CCCO)C(C3C(=O)N(C(N)=O)C(=O)C32)C1C1CC1` (stereo not drawn), the z-score was 0.0701.

Take `Cc1ccc(S[C@]2(C(=O)O)CC(=O)N(C3CCCCC3)[C@@H]2c2ccc(CO)cc2I)cc1`: the z-score was -0.756.

For the compound `COCCOC(=O)N1C(=O)[C@@]2(c3cc(C#CC4(O)CCCCCC4)ccc31)[C@H](C(=O)N1CCc3cc(OC)c(OC)cc3C1)[C@H]1C(=O)O[C@H](c3ccccc3)[C@H](c3ccccc3)N1[C@@H]2c1ccc(OCCO)cc1`, the z-score is -0.111.

For the compound `COC(=O)[C@@]1(Cc2ccc(OC)cc2)[C@H]2c3cc(C(=O)N4CCCC4)n(CCc4c[nH]c5ccc(O)cc45)c3C[C@H]2CN1C(=O)c1ccccc1`, the z-score is 1.06.

Turning to `CN(C)C(=O)[C@]1(CCC(=O)OC(C)(C)C)N=C(c2ccc(OCCCO)cc2)O[C@@H]1c1ccccc1CN=[N+]=[N-]`, the z-score is -0.307.

Consider `CCOC(=O)C1=CC[C@@H](c2ccccc2)N(S(=O)(=O)c2ccc(C)cc2)[C@H]1c1ccccc1`, for which the z-score is -0.84.

Consider `NC(=O)[C@H]1[C@@H]2C(=O)O[C@@H](c3ccccc3)[C@@H](c3ccccc3)N2[C@@H](c2ccc(OCCO)cc2)[C@]12C(=O)Nc1ccc(C#CCCO)cc12`, for which the z-score was 0.0067.

In the case of `CCCCCCCCCC(O)C1C=CC2C(=O)N(c3ccccc3)C(=O)C2N1Nc1cc(OC)c(OC)c(OC)c1` (stereo not drawn), the z-score is -1.07.

For the compound `COc1cc(OC)c(C(O)C2C=CC3C(=O)N(Cc4ccccc4)C(=O)C3N2n2cnnc2)cc1Br` (stereo not drawn), the z-score was -0.407.

`O=C1O[C@@H](c2ccccc2)[C@@H](c2ccccc2)N2[C@@H](c3ccc(OCCO)cc3)[C@]3(C(=O)Nc4ccc(C#CC5=CCCCC5)cc43)[C@@H](C(=O)NC[C@H](O)c3ccccc3)[C@H]12`: the z-score is 0.152.

Take `CC(C)[Si](C#CCCCC#N)(O[C@H](c1ccccc1)c1cn(Cc2ccccc2)nn1)C(C)C`: the z-score was 0.059.

For the compound `CC1=C2[C@@H](CCc3ccccc3)OB(O)C[C@@H]2[C@@H]2C(=O)N(C)C(=O)[C@@H]2C1`, the z-score was -0.0116.

`COc1ccc([Si](C)(C)[C@H]2[C@H](CC(=O)N(CCO)Cc3ccccc3)O[C@@]3(C(=O)N(C)c4c(Br)cc(C)cc43)[C@@H]2C)cc1`: the z-score was -3.51.

As for `C=CC[C@@]1(C(=O)NCCCOC)N=C(c2ccc(OCCCO)cc2)O[C@@H]1c1ccccc1N=[N+]=[N-]`, the z-score was 1.42.

Turning to `COC(=O)C(CC#Cc1ccc2c(c1)[C@]1(C(=O)N2)[C@H](c2ccc(O)cc2)N2[C@H](c3ccccc3)[C@H](c3ccccc3)OC(=O)[C@H]2[C@@H]1C(=O)NC[C@H](O)c1ccccc1)C(=O)OC`, the z-score is -0.857.

Turning to `COc1ccc([Si](C)(C)[C@H]2[C@H](CC(=O)N3Cc4ccccc4C[C@H]3CO)O[C@@]3(C(=O)N(Cc4ccc(N5CCOC5=O)cc4)c4ccccc43)[C@@H]2C)cc1`, the z-score was -0.135.

For the compound `COC(=O)c1c(CC[C@@H](CO)NC(=O)N[C@@H](C)Cn2cc(-c3ccccn3)nn2)oc(C(C)=O)c1C(=O)OC`, the z-score is -0.495.

Turning to `COCC(=C=CC[C@H](O)c1ccc(OCCO)cc1)CCO`, the z-score was 1.06.

Regarding `N[C@@H](Cc1ccccc1)C(=O)NCc1cn(Cc2ccccc2)nn1`, the z-score was 0.322.

Consider `CCOC(=O)C[C@H]1[C@H](OC(=O)Cc2ccc3c(c2)OCO3)[C@@H](NC(=O)c2ccc3ccccc3n2)c2cc(OCCCO)ccc2N1C(=O)c1ccccc1`, for which the z-score was 0.776.

As for `CC(CO)N1C(=O)[C@]2(C)C3C(=O)OCCC/C=C\[C@H]3OC23C=CCN(c2ccc(Cl)cc2)C(=O)[C@@H]13` (stereo partly drawn), the z-score is 0.592.

Consider `CC(=O)NCCCC[C@@H]1NC(=O)[C@@H]2C[C@H](C(=O)NCCCCCN)[C@H](c3ccc(O)cc3)N2C1=O`, for which the z-score is -0.185.

Turning to `COC(=O)[C@@]1(Cc2ccccc2)[C@H]2c3cc(C(=O)N(C)C)n(Cc4ccc(C)o4)c3C[C@H]2CN1C(=O)c1ccccc1`, the z-score was -2.02.

Consider `CCCC[C@@H](O)C1=C(COc2ccccc2)C[C@H]2C(=O)N(Cc3ccccc3)C(=O)[C@H]2[C@H]1CO`, for which the z-score was 0.553.

As for `COC(=O)C1(CC(C)C)C=C2C(=C(c3ccccc3)C(=O)C2C)CN1` (stereo not drawn), the z-score is -0.837.

Consider `COc1ccc(CCNC(=O)[C@@]2(c3ccc([N+](=O)[O-])cc3)CC(=O)N(C3CCCCC3)[C@@H]2c2ccc(CO)cc2)cc1`, for which the z-score was 2.41.

Turning to `COCCCNC(=O)[C@@]1(Sc2ccc(C)cc2)CC(=O)N(C2Cc3ccccc3C2)[C@@H]1c1ccc(CO)cc1`, the z-score was 0.771.

Regarding `CS(=O)(=O)CCOC(=O)C1=CC(c2ccc(CO)cc2)=CC(C2CC2)N(Cc2sc3ccccc3c2Cl)C=C1C(=O)OCCS(C)(=O)=O` (stereo not drawn), the z-score was -0.852.

With `C=CCOC(=O)[C@@H]1[C@H]2C(=O)O[C@H](c3ccccc3)[C@H](c3ccccc3)N2[C@H](c2ccc(OCCOC(=O)[C@@H]3C[C@@H]4C(=O)N[C@@H](CCCC[N+](C)(C)C)C(=O)N4[C@@H]3c3ccc(O)cc3)cc2)[C@@]12C(=O)Nc1ccc(I)cc12`, the z-score was -0.602.

For the compound `OCCCC1=CC(c2ccc(CN3CCCC3)cc2)N(Cc2cc3c(cc2Br)OCO3)CC1` (stereo not drawn), the z-score was -0.8.

For `CC(c1ccccc1)C(O)C1C=CC2C(=O)N(C)C(=O)C2N1Nc1ccccc1` (stereo not drawn), the z-score was -0.227.

`CC(C)N1C(=O)C[C@@](C(=O)O)(c2ccc([N+](=O)[O-])cc2)[C@H]1c1ccc(CO)cc1`: the z-score is 2.22.

For the compound `CCCC#C[Si](O[C@H](CC)c1cn([C@H](C)c2ccccc2)nn1)(C(C)C)C(C)C`, the z-score is 1.18.
